Data published in PubChem BioAssay.
Unmarked numbers belong to inactive results. Calls of active or inactive are those of the source.

System: not listed separately
Assay: MM1S myeloma cell viability, profiling panel, resazurin fluorescence, basal, 24 h, PK04 Diversity Set (AID 1174);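 note: MM1S multiple myeloma cell line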
Conditions: higher = more signal, called active from +8 up or from −8 down
Note: test concentration not given here.

SMILES | z-score
COC(=O)c1ccc(C(O)C2C=CC3C(=O)N(C)C(=O)C3N2NC(=O)OC(C)(C)C)o1 (stereo not given) | -0.29
CCOC(=O)C1=C[C@@H](CC)N(S(=O)(=O)c2ccc(C)cc2)[C@H]1c1ccccc1 | -0.666
COC(=O)[C@@]1(Cc2ccccc2)[C@H]2c3cc(C(=O)N(C)C)n(Cc4c(-c5ccccc5)noc4C)c3C[C@H]2CN1C(=O)c1ccccc1 | -2.41
COCCOC(=O)N1C(=O)[C@@]2(c3cc(C#CCNC(N)=O)ccc31)[C@H](c1ccccc1OCCO)N1[C@H](c3ccccc3)[C@H](c3ccccc3)OC(=O)[C@H]1[C@@H]2C(N)=O | -0.279
CC(C)N1C(=O)[C@@]2(c3ccc([N+](=O)[O-])cc3)CC(=O)N(CC34CC5CC(CC(C5)C3)C4)[C@@H]2c2ccc(CO)cc21 | -1.02
CC(=O)NCCCC[C@@H]1NC(=O)[C@@H]2C[C@H](C(=O)NCCCCN(C)C)[C@H](c3ccc(O)cc3)N2C1=O | 0.925
Cc1ccccc1C(O)C1C=CC2C(=O)N(C)C(=O)C2N1N1CCCCC1 (stereo not given) | -1.24
CCOC(=O)C[C@H]1[C@H](OC(=O)c2ccc(C(=O)c3ccccc3)cc2)[C@@H](NC(=O)C2CCCCC2)c2cc(OCCCO)ccc2N1C(=O)c1ccccc1 | -0.239
COc1ccc([Si](C)(C)[C@@H]2[C@@H](CC(=O)N3CCC[C@H]3CO)O[C@]3(C(=O)N(C)c4c(Br)cc(C)cc43)[C@H]2C)cc1 | 0.62
COC(=O)[C@@]1(Cc2ccc(F)cc2)[C@H]2c3cc(C(=O)N4CCCC4)n(Cc4cccc5ccccc45)c3C[C@H]2CN1C(=O)c1ccccc1 | -1.53
C=CC(COC(C)=O)NS(=O)(=O)c1ccc(Br)cc1 (stereo not given) | 0.364
CC(C)(C)OC(=O)CC[C@@]1(C(=O)O)N=C(c2ccc(OCCCO)cc2)O[C@@H]1c1ccccc1N=[N+]=[N-] | -0.789
CCOC(=O)C1=CCC(c2ccc(C#N)cc2)N(S(=O)(=O)c2ccc(C)cc2)C1 (stereo not given) | -1.35
O=C1OCCC=C[C@H]2OC34C=CCN(Cc5ccccc5)C(=O)[C@H]3N(CCCO)C(=O)[C@@H]4C12 (stereo not given in full) | 1.33
O=C1OCC=C[C@H]2OC34C=CCN(c5ccc(Cl)cc5)C(=O)[C@H]3N(CCCCCCO)C(=O)[C@@H]4[C@@H]12 (stereo not given in full) | 0.975
COC(=O)C(CC#Cc1ccc2c(c1)[C@]1(C(=O)N2)[C@H](c2ccc(OCCO)cc2)N2[C@H](c3ccccc3)[C@H](c3ccccc3)OC(=O)[C@H]2[C@@H]1C(=O)NC[C@H](O)c1ccccc1)C(=O)OC | 0.343
CCOC(=O)C1=CC[C@@H](c2ccccc2Cl)N(S(=O)(=O)c2ccc(C)cc2)C1 | 0.0161
O=C1O[C@H](c2ccccc2)[C@H](c2ccccc2)N2[C@H]1[C@@H](C(=O)O)[C@]1(C(=O)Nc3ccc(C#CC4=CCCCC4)cc31)[C@H]2c1ccc(OCCO)cc1 | 0.533
N#Cc1ccc(NN2C(C(O)c3ccc([N+](=O)[O-])cc3)C=CC3C(=O)N(c4ccccc4)C(=O)C32)cc1 (stereo not given) | -0.55
C=C(CCCC)/C(=C/C[C@H](OC(C)=O)c1ccc(CO)o1)c1cnc2ccccc2c1 | -0.735
O=C1OCCC=C[C@H]2OC34C=CCN(Cc5ccccc5)C(=O)[C@H]3N(CCCCCCO)C(=O)[C@@H]4C12 (stereo not given in full) | 0.654
C[C@]1(C(=O)NCc2ccccc2)c2ccccc2C(=O)N(Cc2ccc(OC(F)(F)F)cc2)[C@H]1c1ccc(CO)cc1 | 1.51
CC(C)NC(=O)[C@@]1(Cc2ccccc2I)c2ccccc2C(=O)N(Cc2ccccc2)[C@H]1c1ccc(CO)cc1 | -0.329
O=C1N(CCS(=O)(=O)c2ccccc2)c2ccccc2C[C@@]12COC(c1ccc(OCCCO)cc1)=N2 | -0.756
CC1CC/C=C\[C@H]2OC34C=CCN(Cc5ccccc5)C(=O)[C@H]3N(CCCCCO)C(=O)[C@@H]4C2C(=O)O1 (stereo not given in full) | 0.521

Target: Dihydroorotate dehydrogenase (quinone), mitochondrial (Plasmodium falciparum (isolate 3D7)) (UniProt Q08210)
Sequence (Q08210 whole entry, looked up): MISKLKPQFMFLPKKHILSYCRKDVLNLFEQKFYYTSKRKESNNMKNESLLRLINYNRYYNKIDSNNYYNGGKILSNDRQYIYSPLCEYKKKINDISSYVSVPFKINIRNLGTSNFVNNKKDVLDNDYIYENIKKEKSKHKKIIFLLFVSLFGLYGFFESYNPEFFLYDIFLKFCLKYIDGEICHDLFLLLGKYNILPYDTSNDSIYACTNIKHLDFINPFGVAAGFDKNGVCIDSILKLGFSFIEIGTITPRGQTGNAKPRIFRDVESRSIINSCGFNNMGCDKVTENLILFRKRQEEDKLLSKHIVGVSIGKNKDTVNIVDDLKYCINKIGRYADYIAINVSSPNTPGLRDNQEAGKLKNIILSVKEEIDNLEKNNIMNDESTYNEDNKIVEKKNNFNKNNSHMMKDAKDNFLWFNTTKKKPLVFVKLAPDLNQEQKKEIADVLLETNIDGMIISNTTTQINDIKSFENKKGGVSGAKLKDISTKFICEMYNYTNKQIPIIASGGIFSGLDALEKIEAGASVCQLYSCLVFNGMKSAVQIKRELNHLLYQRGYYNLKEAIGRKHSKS
Assay: PfDHODH enzyme inhibitors, primary screen, biochemical, C-terminal His tag, absorbance 600 nm (AID 1175);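 note: recombinant parasite enzyme with a five histidine tag at its C terminus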
Conditions: DCIP absorbance 600 nm, higher = more signal, called active from +8 up or from −8 down

SMILES | composite z-score
COCCOC(=O)N1C(=O)[C@@]2(c3cc(C#CCNC(N)=O)ccc31)[C@H](C(=O)N1CCc3cc(OC)c(OC)cc3C1)[C@H]1C(=O)O[C@H](c3ccccc3)[C@H](c3ccccc3)N1[C@@H]2c1ccc(OCCO)cc1 | -0.232
CCOC(=O)C1=CC[C@@H](c2ccccc2)N(S(=O)(=O)c2ccc(C)cc2)[C@H]1C(=O)OCC | -0.103
O=C(CS)NCCCCCCNC(=O)[C@@H]1C[C@@H]2C(=O)N3CCC[C@H]3C(=O)N2[C@@H]1c1ccc(O)cc1 | 0.586
CCOC(=O)C1=CCC(c2ccc([N+](=O)[O-])cc2)N(S(=O)(=O)c2ccc(C)cc2)C1 (stereo not given) | 0.774
COCCOC(=O)N1C(=O)[C@@]2(c3cc(C#CCNC(N)=O)ccc31)[C@H](c1ccc(O)cc1)N1[C@H](c3ccccc3)[C@H](c3ccccc3)OC(=O)[C@H]1[C@@H]2C(=O)Nc1nc2ccccc2s1 | -1.96
O=c1cccc(CCc2ccccc2)o1 | -1.19
O=C1N(CCS(=O)(=O)c2ccccc2)Cc2ccccc2[C@H]2OC(c3ccc(OCCCO)cc3)=N[C@@]12CCS(=O)(=O)c1ccccc1 | -0.796
CN(C)C(=O)[C@@]1(CCC(=O)OC(C)(C)C)N=C(c2ccc(OCCCO)cc2)O[C@H]1c1ccccc1 | -0.507
O=C1C2C=CC(C(O)c3ccc(-c4ccccc4)s3)N(n3cnnc3)C2C(=O)N1Cc1ccccc1 (stereo not given) | 0.267
CC(C)C(O)C1C=CC2C(=O)N(c3ccccc3)C(=O)C2N1Nc1ccc(C#N)cc1 (stereo not given) | -1.02
COC(=O)c1ccc(C(O)C2C=CC3C(=O)N(C)C(=O)C3N2NC(=O)OC(C)(C)C)o1 (stereo not given) | -0.0658
CCOC(=O)C1=C[C@@H](CC)N(S(=O)(=O)c2ccc(C)cc2)[C@H]1c1ccccc1 | -0.157
COC(=O)[C@@]1(Cc2ccccc2)[C@H]2c3cc(C(=O)N(C)C)n(Cc4c(-c5ccccc5)noc4C)c3C[C@H]2CN1C(=O)c1ccccc1 | -0.403
COCCOC(=O)N1C(=O)[C@@]2(c3cc(C#CCNC(N)=O)ccc31)[C@H](c1ccccc1OCCO)N1[C@H](c3ccccc3)[C@H](c3ccccc3)OC(=O)[C@H]1[C@@H]2C(N)=O | 1.39
CC(C)N1C(=O)[C@@]2(c3ccc([N+](=O)[O-])cc3)CC(=O)N(CC34CC5CC(CC(C5)C3)C4)[C@@H]2c2ccc(CO)cc21 | -4.98
CC(=O)NCCCC[C@@H]1NC(=O)[C@@H]2C[C@H](C(=O)NCCCCN(C)C)[C@H](c3ccc(O)cc3)N2C1=O | -0.0536
Cc1ccccc1C(O)C1C=CC2C(=O)N(C)C(=O)C2N1N1CCCCC1 (stereo not given) | -0.318
CCOC(=O)C[C@H]1[C@H](OC(=O)c2ccc(C(=O)c3ccccc3)cc2)[C@@H](NC(=O)C2CCCCC2)c2cc(OCCCO)ccc2N1C(=O)c1ccccc1 | -1.06

SMILES | composite z-score
COc1ccc([Si](C)(C)[C@@H]2[C@@H](CC(=O)N3CCC[C@H]3CO)O[C@]3(C(=O)N(C)c4c(Br)cc(C)cc43)[C@H]2C)cc1 | -1.88
COC(=O)[C@@]1(Cc2ccc(F)cc2)[C@H]2c3cc(C(=O)N4CCCC4)n(Cc4cccc5ccccc45)c3C[C@H]2CN1C(=O)c1ccccc1 | -0.422
C=CC(COC(C)=O)NS(=O)(=O)c1ccc(Br)cc1 (stereo not given) | -0.287
CC(C)(C)OC(=O)CC[C@@]1(C(=O)O)N=C(c2ccc(OCCCO)cc2)O[C@@H]1c1ccccc1N=[N+]=[N-] | 0.0016
CCOC(=O)C1=CCC(c2ccc(C#N)cc2)N(S(=O)(=O)c2ccc(C)cc2)C1 (stereo not given) | -0.496
O=C1OCCC=C[C@H]2OC34C=CCN(Cc5ccccc5)C(=O)[C@H]3N(CCCO)C(=O)[C@@H]4C12 (stereo not given in full) | -1.01
O=C1OCC=C[C@H]2OC34C=CCN(c5ccc(Cl)cc5)C(=O)[C@H]3N(CCCCCCO)C(=O)[C@@H]4[C@@H]12 (stereo not given in full) | -1.47
COC(=O)C(CC#Cc1ccc2c(c1)[C@]1(C(=O)N2)[C@H](c2ccc(OCCO)cc2)N2[C@H](c3ccccc3)[C@H](c3ccccc3)OC(=O)[C@H]2[C@@H]1C(=O)NC[C@H](O)c1ccccc1)C(=O)OC | 0.676
CCOC(=O)C1=CC[C@@H](c2ccccc2Cl)N(S(=O)(=O)c2ccc(C)cc2)C1 | -0.978
O=C1O[C@H](c2ccccc2)[C@H](c2ccccc2)N2[C@H]1[C@@H](C(=O)O)[C@]1(C(=O)Nc3ccc(C#CC4=CCCCC4)cc31)[C@H]2c1ccc(OCCO)cc1 | -14.1 (active)
N#Cc1ccc(NN2C(C(O)c3ccc([N+](=O)[O-])cc3)C=CC3C(=O)N(c4ccccc4)C(=O)C32)cc1 (stereo not given) | -0.0079
C=C(CCCC)/C(=C/C[C@H](OC(C)=O)c1ccc(CO)o1)c1cnc2ccccc2c1 | -6.03
O=C1OCCC=C[C@H]2OC34C=CCN(Cc5ccccc5)C(=O)[C@H]3N(CCCCCCO)C(=O)[C@@H]4C12 (stereo not given in full) | 0.261
C[C@]1(C(=O)NCc2ccccc2)c2ccccc2C(=O)N(Cc2ccc(OC(F)(F)F)cc2)[C@H]1c1ccc(CO)cc1 | -0.482
CC(C)NC(=O)[C@@]1(Cc2ccccc2I)c2ccccc2C(=O)N(Cc2ccccc2)[C@H]1c1ccc(CO)cc1 | 0.799
O=C1N(CCS(=O)(=O)c2ccccc2)c2ccccc2C[C@@]12COC(c1ccc(OCCCO)cc1)=N2 | 0.558
CC1CC/C=C\[C@H]2OC34C=CCN(Cc5ccccc5)C(=O)[C@H]3N(CCCCCO)C(=O)[C@@H]4C2C(=O)O1 (stereo not given in full) | -0.419
